# Key:
# Conditions in all cases: concentration: 1 μM, replicates: in singlicate; n = 1
# PRKX = tested on: PRKX
# PRP4 = tested on: PRP4
# PYK2 = tested on: T1, PYK2
# T1 construct: gene PTK2B
# QSK = tested on: QSK
# RAF1 = tested on: RAF1
# RET = tested on: RET
# RIOK1 = tested on: RIOK1
# RIOK2 = tested on: RIOK2
# RIOK3 = tested on: RIOK3
# RIPK1 = tested on: RIPK1
# 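Note: KINOMEscan kinase panel screen.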
SMILES,%Inh (PRKX) [%],%Inh (PRP4) [%],%Inh (PYK2) [%],%Inh (QSK) [%],%Inh (RAF1) [%],%Inh (RET) [%],%Inh (RIOK1) [%],%Inh (RIOK2) [%],%Inh (RIOK3) [%],%Inh (RIPK1) [%]
Cc1nnc(-c2ccc3ncn(-c4ccc(S(C)=O)cc4)c3c2)o1 (stereo not drawn),3,0,12,0,0,7,6,11,20,4
CCn1c(-c2nonc2N)nc2ccccc21 [SB-693162/GW549034],24,0,0,0,0,22,0,14,0,0
Nc1nc(N)c2nc(-c3ccccc3)[nH]c2n1 [SKF-12778],7,0,0,10,11,25,20,37,8,18
CN(C)c1cc(-c2ccc3c(N)n[nH]c3c2)nc(N)n1 [GSK2219329],18,6,0,5,0,0,48,0,38,0
O=c1cc(N2CCOCC2)nc2n(Cc3ccc(F)c(Cl)c3)ccn12 [GSK2297099],20,17,0,2,54,0,5,18,14,1
Nc1nc(-c2ccccc2F)c(-c2ccnc3ccccc23)s1 [GW560459],4,33,0,0,8,0,40,52,25,0
Nc1ncnc2c1ncn2-c1ccc(Cl)cc1 [AH2635],0,36,21,0,1,9,51,0,35,17
O=C(Nc1n[nH]c2nc(-c3ccccc3)c(Cl)cc12)C1CC1 [SB-734909],0,0,0,38,30,0,7,41,7,55
CN1C(=O)C(Nc2cc(Cl)c(O)c(Cl)c2)=C(c2ccc(Cl)cc2)C1=O [SB-404321],0,17,1,0,10,0,0,0,0,0
COc1cccc(-n2cnc3c(N)ncnc32)c1 [SKF-97416],32,0,0,28,0,0,0,22,0,0
Nc1ncnc2c1ncn2-c1cccc(F)c1 [SKF-97560],0,0,6,13,14,1,38,19,49,22
Cc1nnc(-c2ccc(C)c(-c3ccc(C(=O)O)cc3)c2)o1 [GW608005],0,8,0,0,0,2,15,19,0,5
CCCC(=O)Nc1n[nH]c2ncc(-c3cccc4ccccc34)cc12 [SB-642057],12,26,0,13,9,33,19,0,0,0
O=C(NCc1cccs1)c1cc(C(=O)c2c(Cl)cccc2Cl)c[nH]1 [GW823670],0,0,0,0,0,2,5,0,0,0
COc1cc2nccc(Nc3ccc(OCc4ccc(NC(C)=O)cc4)cc3)c2cc1OC.Cl [GW440135],7,50,26,15,18,11,0,0,0,0
COc1ccc(-c2cc3c(C)nc(N)nc3n([C@H]3CC[C@H](O)CC3)c2=O)cn1,0,0,0,0,0,0,0,0,0,0
COC(=O)c1c(-c2ccccc2)c2cc(C)ccc2c(=O)n1Cc1ccccc1,0,4,0,0,66,13,3,0,0,0
Cc1cccc(-c2cc(-c3c[nH]nc3-c3ccccn3)ccn2)c1 [GW679395],12,22,0,3,3,48,6,0,0,0
Cc1cccc(-c2nc(Nc3ccc4c(cnn4C)c3)c3ccccc3n2)n1 [GW876731],0,0,0,0,29,4,0,0,0,0
COc1cc2ncn(-c3cc(OCCCc4ccccc4)c(C(N)=O)s3)c2cc1OC [GSK205189],3,0,5,0,0,0,26,0,12,0
OCCCNc1nccc(-c2c(-c3cccc(C(F)(F)F)c3)nn3cc(C(F)(F)F)ccc23)n1 [GW630813],0,17,5,0,0,11,38,0,14,0
CC(C)(C)c1ccc(C(=O)Nc2cn3cc(-c4ccccc4)ccc3n2)cc1,3,19,0,0,0,0,2,14,22,0
COc1ccc(-n2cnc3c(N)ncnc32)cc1 [SKF-97236],15,0,0,0,0,34,14,28,0,0

SMILES,%Inh (PRKX) [%],%Inh (PRP4) [%],%Inh (PYK2) [%],%Inh (QSK) [%],%Inh (RAF1) [%],%Inh (RET) [%],%Inh (RIOK1) [%],%Inh (RIOK2) [%],%Inh (RIOK3) [%],%Inh (RIPK1) [%]
FC(F)(F)c1ccc(-c2ncn(CCCN3CCOCC3)c2-c2ccncc2)cc1 [SB-217780],14,0,34,0,0,20,47,5,50,0
COc1cc2ncn(-c3cc(OCc4ccncc4Br)c(C(N)=O)s3)c2cc1OC [GW854278],26,0,7,2,7,20,38,14,39,3
CCC(=O)c1c(-c2ccccc2)c2cc(Cl)ccc2c(=O)n1Cc1cc(S(C)(=O)=O)n(CC(F)F)n1,1,6,0,0,6,0,0,13,25,1
Fc1cccc(CSc2nnc(-c3ccc4c(c3)CCO4)o2)c1,7,0,8,0,2,0,0,5,8,3
COc1cc(Nc2ccnc3ccc(C(F)(F)F)cc23)cc(OC)c1OC [GW577382],15,27,0,22,20,9,11,15,0,15
Nc1nccc2scc(-c3ccc4c(c3)CCN4C(=O)Cc3ccccc3)c12 [GSK2576924],14,13,0,0,5,11,13,6,11,71
CCC(=O)c1c(-c2ccccc2)c2cc(Cl)ccc2c(=O)n1Cc1cc(C(=O)NC2CC2)n(C)n1,0,0,0,0,40,0,0,17,10,0
COC(=O)c1c(-c2ccccc2)c2cc(Br)ccc2c(=O)n1Cc1ccc(S(C)(=O)=O)cc1,28,0,6,0,27,16,0,19,0,0
O=C1NC(=O)C(c2ccccc2)=C1Nc1cccc(O)c1 [SB-390534],0,0,12,9,13,0,0,0,0,0
COc1cc2nccc(Nc3cccc(Oc4ccccc4)c3)c2cc1OC.Cl [GW284543],22,19,0,5,5,25,21,0,4,0
CCn1c(-c2ccoc2)nc2cnccc21 [SB-733887],0,58,4,0,21,1,28,0,27,0
Cl.c1ccc(Cn2cnc3cc(Nc4ncnc5ccccc45)ccc32)cc1 [GW272142],31,28,10,0,3,3,35,0,38,8
O=C(Nc1n[nH]c2nc(-c3ccccc3)c(Br)cc12)C1CC1 [SB-708998],0,3,0,0,14,74,35,17,24,48
CCS(=O)c1ccc(-c2coc3ccc(-c4nnc(C)o4)cc23)cc1 (stereo not drawn),0,21,0,0,0,0,0,15,0,1
Cc1ccc(Oc2ccc(Nc3ncnc4cc[nH]c34)cc2C)cn1,2,46,9,13,5,8,100,0,24,0
Cn1c(=O)c(F)c(Nc2ccc(I)cc2F)c2c(=O)n(OC[C@H](O)CO)cnc21,0,0,17,0,37,11,5,0,23,0
Cl.NS(=O)(=O)c1cccc(Nc2cc(-c3ccc(F)cc3)n[nH]2)c1 [GW824645],0,0,0,0,10,0,0,0,11,0
CCC(=O)c1c(-c2ccccc2)c2cc(Cl)ccc2c(=O)n1Cc1ccc(C(=O)O)cc1,0,0,0,0,26,0,6,0,23,0
Cc1cc(Nc2nc(-c3cccc(C)n3)nc3ccccc23)ccn1 [GW872411],0,0,14,0,0,0,0,0,0,0
O=C(NCCNc1ccnc(Nc2ccc(F)cc2)n1)Nc1ccc2c(c1)OCO2 [GSK1379882],30,47,9,0,5,0,15,0,15,25
Cc1ccc(-c2ccc3c(ccc4sc5c(c43)NC[C@@H](C)N=C5N(C)C)n2)cn1,0,0,0,0,0,0,0,0,0,0
COc1ccc(Nc2nccc(N3CCC(NS(=O)(=O)c4ccc(NC(C)=O)cc4)C3)n2)cc1 (stereo not drawn) [GSK1379729],2,14,0,11,18,28,38,9,29,28
CCS(=O)(=O)c1ccc(OC)c(Nc2ncc(-c3ccc(F)cc3)o2)c1.Cl [GW591947],0,16,11,0,9,13,22,0,29,10

SMILES,%Inh (PRKX) [%],%Inh (PRP4) [%],%Inh (PYK2) [%],%Inh (QSK) [%],%Inh (RAF1) [%],%Inh (RET) [%],%Inh (RIOK1) [%],%Inh (RIOK2) [%],%Inh (RIOK3) [%],%Inh (RIPK1) [%]
Cc1c(Cn2c(C)nn3c(=O)cc(N4CCO[C@H](C)C4)nc23)cccc1C(F)(F)F [GSK2373690],29,26,1,14,19,6,15,17,27,1
Cc1nn2c(=O)cc(N3CCOCC3)nc2n1Cc1cccc(Cl)c1Cl [GSK2342769],8,15,6,8,15,72,38,36,11,0
COc1ccc(CNC(=O)NC2CCN(c3ccnc(Nc4ccc(F)cc4)n3)C2)cc1 (stereo not drawn) [GSK1379706],18,47,1,0,6,21,8,0,0,0
CCC(=O)c1c(-c2ccccc2)c2cc(Cl)ccc2c(=O)n1Cc1cc(S(C)(=O)=O)n(CCC(C)(C)O)n1,30,0,0,8,14,14,8,42,0,20
COc1cc(OC)cc(-c2cc3cnc(N)nc3nc2NC(=O)NC(C)(C)C)c1,5,0,4,0,0,32,8,0,45,0
COC(=O)c1c(-c2ccccc2)c2cc(Br)ccc2c(=O)n1Cc1ccc(NC(=O)CCC(=O)O)cc1,10,0,16,0,14,5,0,0,0,0
O=C(Nc1ccc2c(c1)OCO2)NC1CCN(c2ccnc(NCc3ccc(F)cc3)n2)CC1 [GSK1379859],3,0,0,0,3,21,33,0,30,17
Cc1ccccc1COc1cc(-n2cnc3cc(Cl)ccc32)sc1C(N)=O [GW813349],0,19,4,0,0,7,23,27,13,16
COc1ccc(-c2cc3c(C)nc(N)nc3n([C@H]3CC[C@H](OCCO)CC3)c2=O)cn1,12,0,0,0,0,0,0,0,0,0
C[C@@H]1CC[C@H](C(=O)NC2CCCCC2)CN1c1cc(-c2ccc3c(N)n[nH]c3c2)nc(N)n1 [GSK2291363],84,26,24,7,16,53,96.1,22,93.7,22
CCCNC(=O)Nc1ccc(Oc2ncnc3ccn(C)c23)cc1,0,8,3,0,2,8,9,10,14,0
Nc1n[nH]c2ncc(-c3ccccc3)cc12 [SB-517081],0,24,0,1,0,12,6,0,4,0
COc1cc(Nc2nccc(N3CCC(NC(=O)C(C)c4ccc(Cl)cc4)C3)n2)cc(OC)c1OC (stereo not drawn) [GSK1379757],5,23,10,2,10,7,58,0,54,20
COc1cc(Nc2nccc(N3CCC(NC(=O)C4COc5ccccc5O4)C3)n2)cc(OC)c1OC (stereo not drawn) [GSK1379761],15,32,18,2,7,2,66,0,43,7
CN1C(=O)C(Nc2ccccc2)=C(c2ccccc2)C1=O [SB-300079],0,2,6,0,44,0,13,0,0,0
O=C(Nc1n[nH]c2cc(-c3ccccc3F)ccc12)C1CC1 [SB-733371],0,7,15,6,35,0,50,0,63,78
CCc1nc(-c2cccc(C)c2)c(-c2ccncc2)s1,0,26,0,0,22,0,12,8,12,0
COc1cccc(C2=C(N(C)c3ccccc3)C(=O)NC2=O)c1 [SB-334865],25,41,8,1,12,17,39,0,0,0
COc1cccc(C2=C(Nc3cccc(C(=O)O)c3)C(=O)NC2=O)c1 [SB-390770],7,49,0,0,11,17,14,6,0,0
CCC(=O)c1c(-c2ccccc2)c2cc(Cl)ccc2c(=O)n1Cc1cc(S(C)(=O)=O)n(CC(N)=O)n1,0,38,0,0,11,1,1,0,0,0
Nc1n[nH]c2nnc(-c3ccccc3)c(-c3ccccc3)c12 [GW554060],18,8,0,0,18,0,32,13,0,0
Nc1ncnc2c1ncn2-c1cccc2ccccc12 [SKF-97184],0,0,4,6,0,0,7,0,5,0
CCc1ccc(-c2ccc3c(c2)-c2nn(C)cc2S(=O)(=O)N3C)cc1,0,27,0,0,19,16,15,0,0,12

# From article PMC5540273 (PLoS ONE, 2017)
